Records with an inconclusive call do not appear. Calls of active or inactive are those of the source. Calls follow the shape of the dose curve; as a rule, active = well fitted curve in the direction sought with a large enough effect; inconclusive = small, poorly fitted or top-dose-only effect, or another doubt; inactive = no such curve, though single readings can be large; an effect the other way counts as inactive or inconclusive.
Legend:
[1] = qHTS of pediatric cancer cell lines to identify multiple opportunities for drug repurposing: Primary screen for BT-37 cells (AID 1347094); also: potency is read from the fitted curve at half-maximal effect
Outline: (§1)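 Primary screen of approved and investigational compounds on cells in growth media at 37 degrees C, 5% CO2. MIPE set at 11-point and NPC set at 8-point dilutions; viability scored by ATP-based luminescence at 48 hours.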

[2] = qHTS of pediatric cancer cell lines to identify multiple opportunities for drug repurposing: Primary screen for NB-EBc1 cells (AID 1347095); also: potency is read from the fitted curve at half-maximal effect
Outline: as §1

[3] = qHTS of pediatric cancer cell lines to identify multiple opportunities for drug repurposing: Primary screen for Saos-2 cells (AID 1347097); also: potency is read from the fitted curve at half-maximal effect; nearly all actives have a fitted effect of over 40% in size
Outline: as §1

[4] = qHTS of pediatric cancer cell lines to identify multiple opportunities for drug repurposing: Primary screen for SK-N-SH cells (AID 1347098); also: nearly all actives have a fitted effect of over 65% in size; also: potency is read from the fitted curve at half-maximal effect
Outline: (§2)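 Cells (500-1,000/well) rested 5 h, then received compounds for 48 h; metabolically active cells were measured by CellTiter-Glo luminescence. Final concentrations spanned up to 46 µM (MIPE, 11-point) or 0.59 nM-46 µM (NPC, 8-point) in primary screens, 11-point in follow-ups.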

[5] = qHTS of pediatric cancer cell lines to identify multiple opportunities for drug repurposing: Primary screen for LAN-5 cells (AID 1347100); also: potency is read from the fitted curve at half-maximal effect
Outline: (§3)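 Viability after 48 h compound treatment at 37C, 500-1,000 cells/well, read as ATP luminescence with CellTiter-Glo. Primary screens used 11-point (MIPE, 0.78 nM-46 µM) or 8-point (NPC, 0.59 nM-46 µM) final concentrations; follow-up screens used 11-point dilutions.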

[6] = qHTS of pediatric cancer cell lines to identify multiple opportunities for drug repurposing: Primary screen for BT-12 cells (AID 1347101); also: nearly all actives have a fitted effect of over 25% in size; also: potency is read from the fitted curve at half-maximal effect
Outline: as §2

[7] = qHTS of pediatric cancer cell lines to identify multiple opportunities for drug repurposing: Primary screen for OHS-50 cells (AID 1347103); also: potency is read from the fitted curve at half-maximal effect; nearly all actives have a fitted effect of over 40% in size
Outline: as §2

[8] = qHTS of pediatric cancer cell lines to identify multiple opportunities for drug repurposing: Primary screen for RD cells (AID 1347104); also: potency is read from the fitted curve at half-maximal effect; nearly all actives have a fitted effect of over 55% in size
Outline: as §1

[9] = qHTS of pediatric cancer cell lines to identify multiple opportunities for drug repurposing: Confirmatory screen for NB1643 cells (AID 1347109); also: nearly all actives have a fitted effect of over 45% in size; also: potency is read from the fitted curve at half-maximal effect
Outline: as §3

[10] = qHTS of pediatric cancer cell lines to identify multiple opportunities for drug repurposing: Confirmatory screen for BT-12 cells (AID 1347112); also: nearly all actives have a fitted effect of over 55% in size
Outline: as §3

[11] = qHTS of pediatric cancer cell lines to identify multiple opportunities for drug repurposing: Confirmatory screen for LAN-5 cells (AID 1347113); also: nearly all actives have a fitted effect of over 65% in size; also: potency is read from the fitted curve at half-maximal effect
Outline: as §3

[12] = qHTS of pediatric cancer cell lines to identify multiple opportunities for drug repurposing: Primary screen for U-2 OS cells (AID 1347096); also: nearly all actives have a fitted effect of over 50% in size
Outline: as §3

[13] = qHTS of pediatric cancer cell lines to identify multiple opportunities for drug repurposing: Primary screen for Rh18 cells (AID 1347102); also: nearly all actives have a fitted effect of over 65% in size; also: potency is read from the fitted curve at half-maximal effect
Outline: as §3

[14] = qHTS of pediatric cancer cell lines to identify multiple opportunities for drug repurposing: Primary screen for MG 63 (6-TG R) cells (AID 1347105); also: nearly all actives have a fitted effect of over 50% in size; also: potency is read from the fitted curve at half-maximal effect
Outline: as §1

[15] = qHTS of pediatric cancer cell lines to identify multiple opportunities for drug repurposing: Primary screen for control Hh wild type fibroblast cells (AID 1347106); also: nearly all actives have a fitted effect of over 55% in size; also: potency is read from the fitted curve at half-maximal effect
Outline: as §3

[16] = qHTS of pediatric cancer cell lines to identify multiple opportunities for drug repurposing: Primary screen for Rh30 cells (AID 1347107); also: nearly all actives have a fitted effect of over 75% in size; also: potency is read from the fitted curve at half-maximal effect
Outline: as §3

[17] = qHTS of pediatric cancer cell lines to identify multiple opportunities for drug repurposing: Primary screen for Rh41 cells (AID 1347108); also: nearly all actives have a fitted effect of over 70% in size; also: potency is read from the fitted curve at half-maximal effect
Outline: as §1

[18] = qHTS of pediatric cancer cell lines to identify multiple opportunities for drug repurposing: Confirmatory screen for SK-N-MC cells (AID 1347111);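 also: potency is read from the fitted curve at half-maximal effect; cells exposed to compound for 48 h before the readout; nearly all actives have a fitted effect of over 70% in size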
Outline: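 SK-N-MC cells at 500-1,000 cells/well in growth media were pre-incubated 5 h, then exposed to compounds at 11-point dilutions for 48 h at 37 degrees C, 5% CO2. Viability was read as CellTiter-Glo luminescence.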

[19] = qHTS of pediatric cancer cell lines to identify multiple opportunities for drug repurposing: Primary screen for NB1643 cells (AID 1347099); also: potency is read from the fitted curve at half-maximal effect; nearly all actives have a fitted effect of over 50% in size
Outline: as §1

Measured: Potency

CC(=O)SCC(Cc1ccccc1)C(=O)NCC(=O)OCc1ccccc1 (stereo unspecified)
inactive: [9] | [10] | [11]
active: [1] 344 nM | [2] 1660 nM | [3] 4.69 µM | [4] 271 nM | [5] 296 nM | [6] 3.43 µM | [7] 19300 nM | [8] 2.09 µM

CC(C)(C)c1nc2c3cc[nH]c(=O)c3c3cc(F)ccc3c2[nH]1
active: [4] 9610 nM
inactive: [1] | [2] | [12] | [6] | [13] | [14] | [15] | [16] | [17]

COc1ccc(C[C@@H](C)[C@@H](C)Cc2ccc(OC)c(OC)c2)cc1OC
inactive: [4] | [13] | [16] | [11]
active: [1] 968 nM | [2] 118 nM | [3] 1.05 µM | [5] 187 nM | [6] 0.863 µM | [7] 685 nM | [18] 10.4 µM

CNC(=O)c1cccc(-c2ccc3c(N4CCOC[C@H]4C)nc(N4CCOC[C@H]4C)nc3n2)c1
active: [1] 122 nM | [2] 132 nM | [3] 0.833 µM | [13] 332 nM | [7] 68.5 nM | [8] 0.148 µM | [14] 29.6 nM | [18] 1.04 µM | [11] 2.33 µM

CCOC(=O)N1CCN([N+]([O-])=NOc2ccc([N+](=O)[O-])cc2C#N)CC1
inactive: [4] | [16]
active: [1] 7690 nM | [2] 5260 nM | [19] 3.72 µM | [6] 3.06 µM | [7] 3430 nM | [8] 4.69 µM | [9] 3.69 µM | [18] 3.29 µM | [11] 4.65 µM

COc1ccc2c(c1OC)C(=O)OC2[C@H]1c2c(cc3c(c2OC)OCO3)CCN1C (stereo partly specified)
inactive: [13] | [9] | [10] | [11]
active: [1] 611 nM | [2] 372 nM | [3] 0.235 µM | [6] 1.09 µM | [8] 0.372 µM

CC(=O)[C@]1(O)Cc2c(O)c3c(c(O)c2[C@@H](O[C@H]2C[C@H](N)[C@@H](O)[C@H](C)O2)C1)C(=O)c1ccccc1C3=O
active: [1] 193 nM | [2] 37.2 nM | [4] 192 nM | [19] 0.743 µM | [5] 93.5 nM | [6] 0.685 µM | [13] 4690 nM | [7] 485 nM | [8] 1.05 µM | [14] 235 nM | [15] 3.72 µM | [16] 4.69 µM | [17] 935 nM | [18] 0.522 µM | [11] 0.329 µM

Source: PubChem BioAssay (NCATS)
